# Results published in PubChem BioAssay AID1529 (NMMLSC, 2009).
# Hit rate of the full screen: of about 290,000 compounds, about 4,200 (1.4%) were called active. For the sample, actives were picked, then their nearest neighbours and some compounds at random. A number with no mark means an inactive call.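 Rule for the calls: active = binding response more than 3 SD above or below the average of its plate-row segment, actives on both sides; inconclusive = wells at one plate position flagged as instrument error; inactive = the rest.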
# Molecular target: Mitogen-activated protein kinase kinase kinase 3 (Homo sapiens) (UniProt Q99759)
# Experiment: modulators of MEKK3-MEK5 PB1 binding, primary screen, biochemical, wildtype MEKK3, multiplex bead flow cytometry, Alexa488-MEK5 (AID 1529);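 note: Alexa488 bead fluorescence after subtracting the streptavidin-only scavenger bead signal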
# Details: bead-based flow cytometry, Alexa488-MEK5 binding to MEKK3; at 10 µM; actives lie on both sides; 0 = blocked by unlabeled MEK5, 100 = vehicle
# Sequence of Mitogen-activated protein kinase kinase kinase 3 (Homo sapiens) (Q99759 whole entry, looked up): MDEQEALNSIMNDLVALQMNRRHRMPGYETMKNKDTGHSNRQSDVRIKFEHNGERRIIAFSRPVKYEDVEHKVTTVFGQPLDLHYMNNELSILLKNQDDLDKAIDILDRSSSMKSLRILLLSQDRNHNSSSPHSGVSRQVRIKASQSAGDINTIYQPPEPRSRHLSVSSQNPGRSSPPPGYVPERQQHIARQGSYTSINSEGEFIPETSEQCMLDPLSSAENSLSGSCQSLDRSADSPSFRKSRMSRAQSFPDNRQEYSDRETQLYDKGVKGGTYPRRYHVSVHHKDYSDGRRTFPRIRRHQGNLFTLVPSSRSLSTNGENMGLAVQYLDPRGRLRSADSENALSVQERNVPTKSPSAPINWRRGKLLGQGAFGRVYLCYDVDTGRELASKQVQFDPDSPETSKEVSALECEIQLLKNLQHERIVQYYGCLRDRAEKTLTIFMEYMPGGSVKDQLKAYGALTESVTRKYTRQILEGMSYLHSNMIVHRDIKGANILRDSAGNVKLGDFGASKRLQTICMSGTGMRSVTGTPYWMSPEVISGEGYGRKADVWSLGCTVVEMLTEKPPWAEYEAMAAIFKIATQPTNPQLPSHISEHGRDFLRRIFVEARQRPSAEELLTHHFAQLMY
row,Structure (SMILES),binding response (% of control)
1,O=C(O)c1ccc2c(=O)n3c(nc2c1)/C(=C/c1ccc(OC(F)F)cc1OC(F)F)CC3,103%
2,COc1cc(NC(=S)NCc2ccco2)c(OC)cc1Cl,71% [inhibitor] (active)
3,CC/S(CC1CC1(Cl)Cl)=N\S(=O)(=O)c1ccc(C)cc1 (stereo not given),96%
4,CCCC(=O)N1c2ccccc2NC2=C(C(=O)CCC2)C1c1ccc(F)cc1 (stereo not given),100%
5,O=C(NCCCN1CCCCCC1)c1ccc(N2CCCC2=O)cc1,108%
6,COc1ccc(S(=O)(=O)N2CCN(C(=O)N(C)C)C2C)cc1 (stereo not given),102%
7,Cc1ccc(C(=O)N/C(=C/c2cccnc2)C(=O)O)cc1,95%
8,Cc1onc(-c2ccccc2)c1C(=O)NNC(=S)NC(=O)c1ccc(F)cc1,98%
9,Cc1ccc(C(=O)N2CCC(n3nccc3NC(=O)Nc3cccc(F)c3)CC2)cn1,96%
10,Cc1cc(C)nc(-n2nc(C)cc2NC(=O)c2ccc(F)cc2F)n1,105%
11,CCn1c(SCC(=O)NC2=NCCS2)nnc1C(C)NC(=O)c1ccccc1F (stereo not given),95%
12,Cc1ccccc1Cn1c(=O)[nH]c2ccccc21,52%
13,CCOc1ccc(C(=O)Nc2cc(OC)ccc2OC)cc1,97%
14,CCC(C)(C)NC(=O)C1c2ccccc2Oc2ccccc21,99%
15,Fc1ccccc1/C=N/Nc1cc(N2CCCCC2)ncn1,105%
16,CCNC(=O)c1cnn(-c2ccccc2)c1-c1ccccc1,103%
17,COc1cccc(N2CCN(c3ccc4nnc(CCC(=O)N5CCN(C)CC5)n4n3)CC2)c1,100%
18,CCc1cccc(CC)c1NC(=S)NCc1ccc2[nH]c(C)cc2c1,106%
19,CC(=O)Nc1cccc(OCC(=O)/C=C2\N(C)c3ccccc3C2(C)C)c1,62% [inhibitor] (active)
20,CC(C)[C@H](NC(=O)N1CCn2c1nc1ccccc12)C(=O)NCCc1ccccc1,100%
21,COc1ccc(C(=O)COC(=O)CNC(=O)c2cccs2)cc1Br,99%
22,C=C(C)C1CC=C(C)/C(=N/NC(=O)CCCNc2cccc(C)c2)C1 (stereo not given),97%
23,Cc1cc(N2CCOCC2)nc2ccc(NC(=S)N3CCN(Cc4ccccc4)CC3)cc12,92%
24,CC(C)CCC(C)NC(=O)c1ccc2nccnc2c1 (stereo not given),61%

row,Structure (SMILES),binding response (% of control)
1,Cn1c(SCC(=O)N2CCCC2)nnc1-c1ccc2c(c1)OCO2,100%
2,COc1ccc(C#Cc2c(-c3ccc(OC)cc3)oc3ccc(-c4ccc5c(c4)OCO5)cc23)cc1,95%
3,C=CCN1CN(S(=O)(=O)c2ccc(OC)cc2)c2nc3ccccc3nc21,100%
4,O=C(NCCC1=CCCCC1)c1ccc(Cl)c([N+](=O)[O-])c1,153% (active)
5,COCCOC(=O)C1=C(C)Nc2nc(C)nn2C1c1ccccc1 (stereo not given),97%
6,CC(C)C(C)NC(=O)COc1ncnc2ccccc12 (stereo not given),106%
7,C=CCSc1nnc(N2C(=O)C(O)=C(C(=O)c3ccco3)C2c2ccc(F)cc2)s1 (stereo not given),101%
8,Cc1ccc(-c2noc(C3CCCN(C(=O)c4cccc(Cl)c4)C3)n2)o1 (stereo not given),99%
9,COc1ccc(CC(=O)N2N=C(C)CC2(O)C(F)(F)F)cc1 (stereo not given),129% (active)
10,O=C(OCc1ccc([N+](=O)[O-])cc1)C1CC(=O)N(Cc2ccccc2Cl)C1 (stereo not given),100%
11,COCCNC(=S)Nc1cc(S(=O)(=O)N2CCOCC2)ccc1N1CCCCC1,99%
12,CCOc1ccc(CN2CCNC(=O)C2CC(=O)NCCCC2CCCC2)cc1 (stereo not given),102%
13,O=C(NCc1ccccc1)C1=C[C@@H](c2ccccc2)C[C@@H](OCCCCO)O1,101%
14,O=c1c2ccccc2c(-c2ccccc2)nn1Cc1ccccc1,134% (active)
15,Cc1nn(-c2ccccc2)c(C)c1NC(=O)COc1ccc(Cl)cc1Cl,104%
16,COC(=O)c1ccc(/C=N/NC(=O)C(=O)N2CCCCCC2)cc1,101%
17,Cc1c(CN2CC[C@@H](N3CCN(c4ccccn4)CC3)[C@H](O)C2)[nH]c2ccc(F)cc12,104%
18,CCN(CC)CCCNC(=O)c1cn(C)c2ccc(S(=O)(=O)N(C)C3CCCCC3)cc2c1=O,100%
19,O=C(O)c1cccnc1NC1CCCC1,80% [inhibitor] (active)
20,CCc1ccc2nc3sc(C(=O)Nc4nnc(CC)s4)c(N)c3cc2c1,103%
21,CCOC(=O)/C(C#N)=C/c1ccc(OCC(=O)Nc2ccccc2)c(OC)c1,27% [inhibitor] (active)
22,O=C(c1cccs1)N(Cc1cc2ccccc2[nH]c1=O)CC1CCCO1 (stereo not given),99%
23,CC1(C(=O)O)CCC(C(=O)Nc2ccc(Cl)c(Cl)c2)C1(C)C (stereo not given),103%
24,Cc1c(C#N)c2ncn(CC#N)c(=O)c2n1-c1ccccc1,122% (active)

row,Structure (SMILES),binding response (% of control)
1,CCC(=O)N1c2ccccc2NC2=C(C(=O)CCC2)C1c1ccco1 (stereo not given),94%
2,CCOC(=O)c1sc2nc(C)nc(Nc3ccc(OC)c(OC)c3)c2c1C,101%
3,COc1ccc(-n2cc(-c3ccccc3)c3c(=S)nc[nH]c32)cc1,101%
4,Cc1ccc(CN(C)Cc2cc(=O)oc3cc(C)c(Cl)cc23)cc1,109%
5,COC(=O)c1ccc(NC(=O)c2cc3c(CO)cnc(C)c3oc2=Nc2cccc(C(N)=O)c2)cc1,102%
6,O=C(N/N=C/c1cccnc1)c1cc2ccccc2cc1O,99%
7,CS(=O)(=O)N1CCN(CC(=O)NC2CCCC2)CC1,99%
8,COC(=O)C1=C[C@@H](C(=O)OC)[C@@H]2C3=C(C(=O)[C@]2(C)NC(=O)c2ccccc2)[C@H](C)n2c(=O)n(C)c(=O)n2[C@@H]3C1,108%
9,Cc1cc(OCC(=O)Nc2c(C)n(C)n(-c3ccccc3)c2=O)ccc1[N+](=O)[O-],96%
10,CCOC(=O)c1cc(S(=O)(=O)NCCc2ccc(OC)c(OC)c2)cn1C,100%
11,COc1ccc(CCNc2nc3ccc(C)cc3n3cnnc23)cc1OC,102%
12,COc1ccc2nc(Nc3nc(-c4cc5ccccc5oc4=O)cs3)sc2c1,82%
13,CC1CCCN(CC(=O)Nc2cc(Cl)ccc2Oc2ccccc2)C1 (stereo not given),107%
14,Cc1ccccc1OCC(=O)Nc1ccc(N2CCN(C(=O)C(C)C)CC2)c(Cl)c1,122% (active)
15,CCOc1cccc(OCCCOc2cccc3cccnc23)c1,143% (active)
16,O=C(CCn1nnc2ccccc2c1=O)N[C@@H](Cc1c[nH]c2ccccc12)C(=O)O,98%
17,CCNS(=O)(=O)c1ccc(CCC(=O)N2CCN(c3cc(Cl)ccc3C)CC2)cc1,103%
18,CN1CCN(CCNC(=O)Nc2ccccc2[N+](=O)[O-])CC1,104%
19,O=C(O)/C=C\C(=O)Nc1ccc(OCc2ccccc2)cc1,130% (active)
20,Fc1ccccc1COc1cccc2cccnc12,105%
21,COc1cccc2sc(N(CCCN(C)C)C(=O)C(c3ccccc3)c3ccccc3)nc12,111%
22,Cc1ccc(NC(=O)COc2ccc(/C=C3/NC(=O)NC3=O)cc2)cc1,99%
